# According to ChEMBL document CHEMBL3988442, “University of Dundee, Small-Polar-MMV Screening Library” (2021):
# For part of these data: Measured potencies and affinities stand elsewhere.
# Key:
# Parameters in all cases: scale not given: direction of the effect not stated beside the values
# [1] = biological target: Protein translocase subunit SecA (Escherichia coli (strain K12)) (UniProt P10408); assay: Assay to Identify E. coli SecA ATPase Inhibitors; format: functional; settings: 30 µM
# [2] = biological target: T1, Ubiquitin-activating enzyme e1, putative (Leishmania donovani (strain BPK282A1)) (UniProt E9BSI1); assay: Leishmania donovani Ubiquitin Activating Enzyme (LdE1); format: functional; settings: 30 µM
# T1 sequence (whole entry): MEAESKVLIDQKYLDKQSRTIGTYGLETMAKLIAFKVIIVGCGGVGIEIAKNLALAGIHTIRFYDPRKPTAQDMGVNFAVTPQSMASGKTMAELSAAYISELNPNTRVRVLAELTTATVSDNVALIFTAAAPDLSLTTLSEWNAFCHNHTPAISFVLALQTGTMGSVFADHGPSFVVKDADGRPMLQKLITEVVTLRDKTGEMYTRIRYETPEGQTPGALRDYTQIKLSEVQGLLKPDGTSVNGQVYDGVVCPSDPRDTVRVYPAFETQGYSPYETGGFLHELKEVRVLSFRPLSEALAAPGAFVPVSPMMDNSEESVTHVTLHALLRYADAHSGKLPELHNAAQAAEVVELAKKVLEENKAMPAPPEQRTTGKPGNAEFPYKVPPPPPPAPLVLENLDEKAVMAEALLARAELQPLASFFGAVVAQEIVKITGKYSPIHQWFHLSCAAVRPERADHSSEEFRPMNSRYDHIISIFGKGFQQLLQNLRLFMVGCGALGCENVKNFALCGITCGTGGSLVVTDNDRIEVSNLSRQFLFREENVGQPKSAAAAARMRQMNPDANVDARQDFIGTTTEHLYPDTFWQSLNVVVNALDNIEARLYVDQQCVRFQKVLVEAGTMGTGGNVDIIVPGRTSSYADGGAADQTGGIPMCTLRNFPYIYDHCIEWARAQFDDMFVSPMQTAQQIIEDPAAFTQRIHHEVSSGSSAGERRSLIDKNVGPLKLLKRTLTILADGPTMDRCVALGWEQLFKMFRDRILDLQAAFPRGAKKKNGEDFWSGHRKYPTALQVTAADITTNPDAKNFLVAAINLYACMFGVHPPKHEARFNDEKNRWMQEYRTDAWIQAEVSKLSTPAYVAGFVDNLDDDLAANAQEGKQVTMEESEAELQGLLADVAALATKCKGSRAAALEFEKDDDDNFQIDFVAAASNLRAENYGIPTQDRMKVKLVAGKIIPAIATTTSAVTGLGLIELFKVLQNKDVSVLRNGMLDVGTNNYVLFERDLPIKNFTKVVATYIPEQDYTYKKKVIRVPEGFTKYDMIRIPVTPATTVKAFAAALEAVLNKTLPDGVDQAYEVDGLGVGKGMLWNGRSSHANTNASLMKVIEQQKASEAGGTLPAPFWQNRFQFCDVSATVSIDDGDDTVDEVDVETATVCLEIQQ
# [3] = biological target: AMP-activated protein kinase, AMPK (Homo sapiens) (UniProt P54646+O43741+P54619+Q9UGJ0+Q9Y478+Q13131+Q9UGI9); assay: AMP-dependent Kinase enzyme assay. An in vitro enzyme assay that detects ADP turnover that is directly proportional to AMPK activity. This uses naive AMPK that is activated during the assay with MK-8722; format: functional; settings: 30 µM
# [4] = biological target: Sialic acid-binding Ig-like lectin 9 (Homo sapiens) (UniProt Q9Y336); assay: Hs-Siglec9 ALPHAscreen SOP 20170721; settings: 10 µM
# Chain of Sialic acid-binding Ig-like lectin 9 (Homo sapiens) (Q9Y336 whole entry): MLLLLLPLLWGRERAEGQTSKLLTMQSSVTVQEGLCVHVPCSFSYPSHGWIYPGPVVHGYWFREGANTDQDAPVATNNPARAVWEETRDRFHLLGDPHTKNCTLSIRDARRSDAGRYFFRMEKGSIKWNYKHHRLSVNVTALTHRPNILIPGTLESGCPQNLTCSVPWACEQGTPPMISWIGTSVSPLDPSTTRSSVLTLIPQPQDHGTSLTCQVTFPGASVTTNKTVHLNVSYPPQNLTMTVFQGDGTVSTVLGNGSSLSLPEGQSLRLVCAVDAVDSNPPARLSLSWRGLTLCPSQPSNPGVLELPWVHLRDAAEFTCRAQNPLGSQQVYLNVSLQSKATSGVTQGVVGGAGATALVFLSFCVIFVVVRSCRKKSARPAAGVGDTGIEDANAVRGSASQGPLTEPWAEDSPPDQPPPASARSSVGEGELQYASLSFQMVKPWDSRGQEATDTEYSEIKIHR
# [5] = tested on: Trypanosoma cruzi; assay: Trypanosoma cruzi phosphomannomutase and mannose-1-phosphate guanylyltransferase assay; format: functional; settings: 10 µM
# [6] = biological target: T2, Arginase-2, mitochondrial (Homo sapiens) (UniProt P78540); assay: in vitro enzyme assay to detect the production of urea directly proportional to the activity of Arginase II; format: functional; settings: 33.3 µM; also: in the data most compounds retested in dose-response had high values
# T2 sequence (whole entry): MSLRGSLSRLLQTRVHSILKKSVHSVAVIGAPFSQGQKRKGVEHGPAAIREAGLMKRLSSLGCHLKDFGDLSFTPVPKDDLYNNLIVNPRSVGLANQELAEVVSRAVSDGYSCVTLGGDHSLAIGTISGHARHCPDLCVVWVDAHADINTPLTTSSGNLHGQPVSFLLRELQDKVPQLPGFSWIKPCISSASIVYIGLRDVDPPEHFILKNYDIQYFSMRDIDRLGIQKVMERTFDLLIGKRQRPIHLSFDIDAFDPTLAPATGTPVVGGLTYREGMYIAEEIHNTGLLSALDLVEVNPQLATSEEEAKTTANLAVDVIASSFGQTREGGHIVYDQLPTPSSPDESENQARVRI
# [7] = biological target: T3, Proteasome subunit beta (Trypanosoma cruzi) (UniProt O96673); assay: Trypanosoma cruzi proteasome chymotrypsin-like activity (TcProtChymo) assay.; also: in the data most compounds retested in dose-response had high values; format: functional; settings: 9.37 µM
# T3 sequence (whole entry): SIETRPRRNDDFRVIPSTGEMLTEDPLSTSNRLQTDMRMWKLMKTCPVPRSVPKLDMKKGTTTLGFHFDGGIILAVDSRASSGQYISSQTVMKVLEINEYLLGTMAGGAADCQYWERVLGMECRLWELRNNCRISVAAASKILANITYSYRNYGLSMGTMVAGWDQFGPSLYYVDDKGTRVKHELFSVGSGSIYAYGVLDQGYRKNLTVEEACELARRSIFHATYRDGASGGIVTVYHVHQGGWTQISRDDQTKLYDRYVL
# [8] = organism: Homo sapiens; assay: To identify inhibition of the IFN signalling (Jak-Stat) pathway via expression of an eGFP reporter gene under the control of an IFN-stimulated response element (ISRE) containing MxA promoter.; format: functional; settings: 30 µM
# [9] = biological target: T4, Tyrosyl-tRNA synthetase, putative (Trypanosoma cruzi (strain CL Brener)) (UniProt Q4DSP6); assay: Trypanosoma cruzi tyrosyl tRNA synthetase (TcYRS) _High Tyrosine SOP; format: functional; settings: 30 µM; also: in the data most compounds retested in dose-response had high values
# T4 sequence (whole entry): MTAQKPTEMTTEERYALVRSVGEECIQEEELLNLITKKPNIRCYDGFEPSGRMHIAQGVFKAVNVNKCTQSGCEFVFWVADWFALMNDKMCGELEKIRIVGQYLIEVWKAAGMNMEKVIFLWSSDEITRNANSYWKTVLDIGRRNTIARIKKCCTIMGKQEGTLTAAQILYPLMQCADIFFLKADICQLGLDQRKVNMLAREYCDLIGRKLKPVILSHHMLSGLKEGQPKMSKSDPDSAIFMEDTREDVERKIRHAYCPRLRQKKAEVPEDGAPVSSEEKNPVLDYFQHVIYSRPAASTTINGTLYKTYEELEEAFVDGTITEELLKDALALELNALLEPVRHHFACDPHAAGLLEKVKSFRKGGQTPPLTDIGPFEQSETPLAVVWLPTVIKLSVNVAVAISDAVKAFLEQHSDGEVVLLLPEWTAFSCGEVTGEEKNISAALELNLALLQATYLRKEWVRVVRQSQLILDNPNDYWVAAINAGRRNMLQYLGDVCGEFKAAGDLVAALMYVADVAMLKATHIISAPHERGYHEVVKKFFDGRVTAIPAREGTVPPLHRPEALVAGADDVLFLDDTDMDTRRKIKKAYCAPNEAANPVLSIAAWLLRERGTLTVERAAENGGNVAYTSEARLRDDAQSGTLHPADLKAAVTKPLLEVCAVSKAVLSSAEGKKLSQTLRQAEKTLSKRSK
# [10] = biological target: T4, Tyrosyl-tRNA synthetase, putative (Trypanosoma cruzi (strain CL Brener)); assay: Trypanosoma cruzi tyrosyl tRNA synthetase (TcYRS) SOP; format: functional; settings: 30 µM
# [11] = biological target: Chromo domain-containing protein 1 (Saccharomyces cerevisiae (strain ATCC 204508 / S288c) (Baker's yeast)) (UniProt P32657); assay: ScCHD-1 Enzyme Inhibition Assay; format: functional; settings: 30 µM; also: in the data most compounds retested in dose-response had high values
# Chain of Chromo domain-containing protein 1 (Saccharomyces cerevisiae (strain ATCC 204508 / S288c) (Baker's yeast)) (P32657 whole entry, the tested form may be a part): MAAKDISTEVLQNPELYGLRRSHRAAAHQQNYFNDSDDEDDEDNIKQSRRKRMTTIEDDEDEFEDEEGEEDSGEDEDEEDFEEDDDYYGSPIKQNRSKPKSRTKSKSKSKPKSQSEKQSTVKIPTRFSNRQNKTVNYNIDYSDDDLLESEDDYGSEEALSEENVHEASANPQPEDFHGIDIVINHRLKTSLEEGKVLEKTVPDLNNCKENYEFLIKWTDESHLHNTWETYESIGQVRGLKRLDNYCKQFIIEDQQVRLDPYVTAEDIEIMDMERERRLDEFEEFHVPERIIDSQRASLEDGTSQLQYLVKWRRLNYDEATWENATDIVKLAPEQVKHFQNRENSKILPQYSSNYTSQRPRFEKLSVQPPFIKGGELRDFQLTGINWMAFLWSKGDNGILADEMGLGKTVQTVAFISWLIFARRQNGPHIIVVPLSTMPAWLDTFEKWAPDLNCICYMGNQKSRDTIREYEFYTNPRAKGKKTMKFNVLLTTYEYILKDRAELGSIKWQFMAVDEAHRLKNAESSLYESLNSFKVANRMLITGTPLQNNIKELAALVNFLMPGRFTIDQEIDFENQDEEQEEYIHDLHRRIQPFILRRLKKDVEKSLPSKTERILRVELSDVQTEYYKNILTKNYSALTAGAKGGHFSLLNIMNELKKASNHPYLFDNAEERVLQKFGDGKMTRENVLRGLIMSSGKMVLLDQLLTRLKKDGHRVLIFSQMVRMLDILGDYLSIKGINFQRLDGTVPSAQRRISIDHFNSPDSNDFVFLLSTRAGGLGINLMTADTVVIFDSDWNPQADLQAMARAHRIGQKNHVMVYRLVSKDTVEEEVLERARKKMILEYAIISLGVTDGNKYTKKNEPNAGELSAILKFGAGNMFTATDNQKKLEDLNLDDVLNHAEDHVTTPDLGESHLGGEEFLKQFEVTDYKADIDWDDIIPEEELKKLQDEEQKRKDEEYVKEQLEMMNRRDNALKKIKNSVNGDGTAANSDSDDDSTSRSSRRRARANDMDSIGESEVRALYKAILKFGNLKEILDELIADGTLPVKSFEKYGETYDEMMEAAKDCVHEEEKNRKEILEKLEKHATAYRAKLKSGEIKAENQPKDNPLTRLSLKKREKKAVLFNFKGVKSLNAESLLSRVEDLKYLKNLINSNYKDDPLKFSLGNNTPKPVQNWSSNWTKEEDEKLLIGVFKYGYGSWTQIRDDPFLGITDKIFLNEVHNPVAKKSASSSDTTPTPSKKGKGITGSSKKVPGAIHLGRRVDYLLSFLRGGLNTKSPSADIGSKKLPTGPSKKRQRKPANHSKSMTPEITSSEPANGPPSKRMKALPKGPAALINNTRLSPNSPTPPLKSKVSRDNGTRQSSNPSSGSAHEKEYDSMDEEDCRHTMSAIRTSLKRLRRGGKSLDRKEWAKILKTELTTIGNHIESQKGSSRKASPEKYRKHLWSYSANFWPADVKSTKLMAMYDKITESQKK
# Chain of Protein translocase subunit SecA (Escherichia coli (strain K12)) (P10408 whole entry): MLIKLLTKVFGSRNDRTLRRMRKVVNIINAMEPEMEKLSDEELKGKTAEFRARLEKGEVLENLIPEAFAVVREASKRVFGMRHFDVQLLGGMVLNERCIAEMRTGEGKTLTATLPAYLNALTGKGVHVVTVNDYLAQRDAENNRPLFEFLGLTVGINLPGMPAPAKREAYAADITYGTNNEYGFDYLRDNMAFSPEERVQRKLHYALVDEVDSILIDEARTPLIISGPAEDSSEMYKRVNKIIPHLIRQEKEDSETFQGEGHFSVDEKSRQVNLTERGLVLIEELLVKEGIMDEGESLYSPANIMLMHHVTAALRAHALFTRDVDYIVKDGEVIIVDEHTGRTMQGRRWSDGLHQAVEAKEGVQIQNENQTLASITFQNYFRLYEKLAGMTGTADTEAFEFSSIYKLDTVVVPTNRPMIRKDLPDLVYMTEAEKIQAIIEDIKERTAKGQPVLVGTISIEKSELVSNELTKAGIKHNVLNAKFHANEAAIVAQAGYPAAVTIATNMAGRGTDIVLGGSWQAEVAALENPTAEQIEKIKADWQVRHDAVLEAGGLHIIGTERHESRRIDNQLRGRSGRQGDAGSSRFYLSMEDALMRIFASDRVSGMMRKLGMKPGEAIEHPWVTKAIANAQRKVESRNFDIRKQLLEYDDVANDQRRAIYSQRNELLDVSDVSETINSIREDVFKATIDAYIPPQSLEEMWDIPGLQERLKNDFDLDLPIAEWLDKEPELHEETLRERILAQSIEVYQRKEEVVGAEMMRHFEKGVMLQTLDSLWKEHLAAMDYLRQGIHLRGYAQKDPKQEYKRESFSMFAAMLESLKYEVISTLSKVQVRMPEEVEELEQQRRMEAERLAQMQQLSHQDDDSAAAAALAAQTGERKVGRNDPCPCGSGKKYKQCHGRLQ
Compound,Percent Effect [1] [%],Percent Effect [2] [%],Percent Effect [3] [%],Percent Effect [4] [%],Percent Effect [5] [%],Percent Effect [6] [%],Percent Effect [7] [%],Percent Effect [8] [%],Percent Effect [9] [%],Percent Effect [10] [%],Percent Effect [11] [%]
CCc1nc(CN(C)C2CCN(Cc3ccc(C#N)cc3F)C2)no1 (stereo unspecified),-6.15,10.8,-3.61,-0.906,-6.7,-6.01,12.6,20.8,7.39,1.24,-7.82
CC(=O)N1CCN(C(=O)CCCc2nc(C(C)C)no2)CC1,-1.74,15.2,2.62,-11.8,-10.1,4.56,8.44,37.4,-0.493,-1.27,-5.47
CC(=O)NCCc1ccc(S(=O)(=O)N(CC(C)C)C(C)C)s1,3,4.17,30.7,4.43,-6.9,-0.883,18.2,16.9,-2.1,-5.13,106
Cc1csc(N2CCN(C(=O)CCc3ccccn3)CC2)n1,-1.62,13.5,-16,7.95,3.87,-12.8,10.8,6.58,10.3,25.9,-12.7
CC(OCC(F)(F)F)C(=O)N1CCN(S(C)(=O)=O)CC1 (stereo unspecified),-3.82,8.22,1.32,-5.16,-3.92,1.36,9.05,17.4,6.45,15,-6.7
CCn1ncc2c1C(COCC1CC1)CN(C(=O)c1cccs1)C2 (stereo unspecified),1.75,24.7,-1.43,2.69,-0.794,-6.39,13.6,21.1,7.29,13.6,-3.6
CCn1cnnc1CNC(=O)N1CCC(Cc2cccnc2)CC1,-2.15,-2.6,-0.131,1.86,-4.41,1.47,0.0808,7.54,-1.91,-4.71,8.62
COc1nn(C)cc1C(=O)N1CCC(c2nnc(C3CC3)o2)CC1,-2.78,10.4,4.71,4.31,-0.888,9.68,11.5,16.4,8.47,11.5,-10.2
O=C(c1ccccn1)N1CCc2nc(-c3cnccn3)nc(O)c2C1,0.65,12.2,8.6,0.354,-3.36,-0.232,11.7,14.4,4.3,14.3,-12.2
Cc1nn(CC(=O)N2CCCCC2Cn2cccn2)c(C)c1Cl (stereo unspecified),-2.25,2.7,0.616,-1.03,-4.3,2.92,14.4,7.18,1.98,13.4,-2.37
CC(C)CC(=O)N1CCN(C(=O)N(C)C)CC2(CC(=O)N(C)C2)C1 (stereo unspecified),-2.6,-27,0.411,-1.03,6.25,-2.5,-1.61,-26.2,2.97,-3.66,-3.69
CC(C)NC(=O)N1CCN(CC2CC2)CC2(CC(=O)N(C)C2)C1 (stereo unspecified),0.576,-10.8,3.4,-6.25,0,1.25,7.02,-5.18,82.2,-6.1,16.8
CN(Cc1ccco1)[C@@H]1CN(C(=O)c2ccnnc2)[C@@H]2CCCO[C@H]12,-2.54,2.74,-7.68,19.2,7.74,-2.4,13.4,-41.3,3.12,13.6,-1.74
CCN(C(c1cccnc1)c1ccc2c(c1)CCO2)S(C)(=O)=O (stereo unspecified),-3.35,5.48,-1.35,6.82,6.75,-6.79,3.17,4.95,1.04,8.64,-2.4
CCN(CC(=O)NC(C)C)S(=O)(=O)N1CCCCCC1,-2.15,16.2,-3.94,11.8,2.64,3.23,12.3,5.69,3.23,16.1,-10.9
OCCC1CN(C2CCC2)CCN1C1CCCC1 (stereo unspecified),-3.14,-1.39,-6.25,-1.98,7.87,-1.77,2.28,-37,1.05,7.69,3.1
Cn1cnc(S(=O)(=O)N2CCCC2)c1Cl,-1.75,4.17,-5.49,-0.277,1.46,13.2,15.4,-29.7,3.16,10.3,-2.89
CCOCc1cccc(S(=O)(=O)N2CCSCC2)c1,-3.9,1.33,4.84,4.89,-6.09,0.88,7.58,5.82,4.23,-2.56,-3.83
Cc1cccc(CNC2CCCc3c2cnn3C)c1 (stereo unspecified),2.29,-5.41,-6.19,5.27,5.38,0,3.6,-2.08,0.493,6.17,-2
CC(C)NC(=O)C1CN(C(=O)c2ccc(F)cc2)CC12CCOCC2 (stereo unspecified),-0.326,6.67,1.28,-10.8,-11.8,-7.22,17.4,-8.73,1.06,2.56,-10.5
O=C(Nc1ccccc1OC(F)F)C1=NN(c2ccccc2)C(=O)CN1,-1.64,10.1,-3.73,-7.92,-3.87,3.04,8.11,8.86,-0.493,11.4,-4.54
